# Biological target: C19orf48
# Test: pooled miR-30 sensor sort-seq; sequence = guide strand
# Conditions: shRNA
# Note: reference of the scale not given here.
row,Sequence,sensor-assay potency score (higher = more potent)
1,TAGGCCTGGTCACAATAGGGAA,-1.64
2,TCTCCTGGGTGTGTGGCTCAGC,-0.768
3,CCACTTATCCACCTTCTCCTGG,-1.46
4,TTGTGCACTGGGTTGGGTCCCA,-0.4
5,TCCTTGTGCACTGGGTTGGGTC,-1.63

# Biological target: C19orf61
# Test: as above
# Conditions: shRNA
row,Sequence,sensor-assay potency score (higher = more potent)
1,TCTGCTGTCTGCAGGAACCTGT,-0.731
2,TTGGCTGACAACAATGACATGA,0.194
3,TAAGTTGACCTCAGAGTCCAGG,-0.418
4,TTTGCGGTCATTATTGATGAGA,-1.14
5,TTCTCGGTGAGGATCGTGTGTG,-0.797
6,TTGACCGCTCTGCTGGAGGTTT,-0.879
7,TTCTGCATGACGGAAGTGCTTG,-0.495
8,TCATCCACCAACTTGATGCTGT,0.069
9,TTGGGTAATAAAGAAGTCGATG,-0.372
10,TTCTTCTCGGTGAGGATCGTGT,-0.682
11,TAAAGAGCTCTCCAGACCCTGC,-0.972
12,TTGCATTGTAACATGGACAGAG,0.588

# Biological target: C1GALT1C1
# Test: as above
# Conditions: shRNA
row,Sequence,sensor-assay potency score (higher = more potent)
1,TATCTTCTTTGTTAGGAGCTTG,-0.577
2,TTTTCATTGATTCTACACTTAA,-1.52
3,TTTATCTTCAGATATCTTCCAA,0.63
4,TTTTCAATGATAGCAAACGTAG,-1.07
5,TAAGTCTTTTCATTGATTCTAC,-0.486
6,TACATCATCACATGCATCTGAT,-0.0617
7,TTATCTTCAGATATCTTCCAAA,-0.897
8,TTTGTTAGGAGCTTGTAGGTGA,0.841
9,ATAATGACAACACACGTCCTAT,-0.903
10,TATCTGAACAACAGCCTTCTAC,-0.664
11,TTAATTGACTCAAACACTTTAA,-1.19
12,TTTGGTATTAAATACATCTTTT,-0.97

# Biological target: C1QL1
# Test: as above
# Conditions: shRNA
row,Sequence,sensor-assay potency score (higher = more potent)
1,TTGAGTACCTCGTAACCCTCGT,-0.551
2,TGCAGGATCACGCTGTTGCTGG,-1.19
3,TAGGGGTCGCACACCATGCGGC,-0.617
4,TAGTTGTTGCCTAGGTTGGTGA,-1.01
5,TATTTGTTGCTGTTGCCGCCGT,-0.708
6,TTTGCCTCCATCCAGCTTGATG,-1.62
7,TTTGTTGCTGTTGCCGCCGTGT,-0.647
8,TCCAGGTGCAGGATCACGCTGT,-0.765
9,TCAAACTTGAGTACCTCGTAAC,-0.701
10,TATAACTTTGGTCAGACGGGGC,-0.517
11,TAGGTGAAAAAGTAGGTGCCGG,-0.205

# Source: the OligoGym collection
